Source: PubChem BioAssay (NCATS)
“And” between values parts separate entries of the source, which are not always exact repeats. Equal values may be shown once. Records with an inconclusive call do not appear. The source made the active and inactive calls. Calls follow the shape of the dose curve; as a rule, active = well fitted curve in either direction with a large enough effect (not every such curve was filed as active); inconclusive = small, poorly fitted or top-dose-only effect, or another doubt; inactive = flat fitted curve, though single readings scatter.

Test: NFAT Signaling Pathway (AID 444)
Settings: Jurkat NFAT-bla M1, carbachol, beta-lactamase ratio, 5 h; at 17.2 µM (top of the series)
Description: NCGC Assay Overview: The nuclear factor of activated T cells (NFAT) family of transcription factors has been found primarily in most immune system cells and some other non-immune cells. NFAT plays the immunomodulatory role, primarily in T-cell activation and differentiation. NFAT target genes are also involved in the regulation of apoptosis and differentiation in non-immune cell types. The NFAT sequence was engineered to the upstream of the ?-lactamase reporter gene and transfected into Jurkat cells with co-transfection of muscarinic receptor1 [provided by Invitrogen Corp]. When an extracellular stimulus, such as carbachol, binds to the GPCR M1 receptor, it stimulates a signaling cascade that activates NFAT response element and ?-lactamase expression by phosphorylating the NFAT binding protein. This cell based ?-lactamase reporter gene assay can accurately monitor any changes occurring along the NFAT pathway, and can be used for screening small molecule inhibitor or activator upon activation by carbachol EC50 concentration. A small molecular library were screened in a titration series resulting in AC50s (can be either IC50s or EC50s).
NCGC Assay Protocol Summary: The cells were prepared in RPMI 1640 medium containing 0.1% dialyzed FBS and 25 mM HEPES at 1.6 x 10^6cell/ml. The assay was performed in 1536-well plate format as follows: 5 ul of cell preparation 23 nl of compounds 1ul of carbachol (final concentration 1 uM) Briefly centrifuge the plates and incubate at 37 °C for 5 hours 1 ul of CCF4 dye mixture Incubate the plates at RT for 1 hour Read the plate in EnVision plate reader (Ex= 405nm, and Em1=460nm and Em2=530nm). The %Activity was determined from the ratio of 460nm/530nm. Data normalization and AC50 calculations were accomplished using GeneData software.
% is scaled to controls: 0 for no effect and ±100 for the full control effect.

Compound | activity change, negative = inhibition
N[C@@H](Cc1ccc(O)c(O)c1)C(=O)O | 1.41% (inactive)

Same assay, conditions: Jurkat NFAT-bla M1, carbachol, beta-lactamase ratio, 5 h; at 17.2 µM (top of the series) unless noted

Compound | activity change, negative = inhibition
CC1=CC(=O)c2ccccc2C1=O | -115% (active)
Cc1cccc(Nc2ccncc2S(=O)(=O)NC(=O)NC(C)C)c1 | -2.46% (inactive)
Cc1noc(NS(=O)(=O)c2ccc(N)cc2)c1C | -7.16% (inactive) and 11.7% (inactive)
CCn1cc(C(=O)O)c(=O)c2cc(F)c(N3CCNCC3)nc21 | -11.9% (inactive) and 9.94% (inactive)
CC(C)(Sc1cc(C(C)(C)C)c(O)c(C(C)(C)C)c1)Sc1cc(C(C)(C)C)c(O)c(C(C)(C)C)c1 | 10.7% (inactive)
Cc1ncc([N+](=O)[O-])n1CCO | -4.16% (inactive) and -8.01% (inactive)
Cc1nnc(NS(=O)(=O)c2ccc(N)cc2)s1 | 16.1% (inactive) and -9.52% (inactive)
COc1cnc(NS(=O)(=O)c2ccc(N)cc2)nc1 | -4.83% (inactive)
COc1ncnc(NS(=O)(=O)c2ccc(N)cc2)c1OC | -25.1% (inactive)
OCc1ccc(-c2nn(Cc3ccccc3)c3ccccc23)o1 | 4.66% [at 38 µM] (inactive)
Cn1c(=O)c2c(ncn2CC(O)CO)n(C)c1=O (configuration not stated) | 10.5% (inactive)
N[C@@H](C(=O)N[C@@H]1C(=O)N2C(C(=O)O)=C(Cl)CS[C@H]12)c1ccccc1 | 7.31% (inactive)
CC1=NN(c2ccccc2)C(=O)C1 | 9.94% (inactive)
COc1ccc2c(c1)c(CC(=O)OCC(=O)O)c(C)n2C(=O)c1ccc(Cl)cc1 | 2.54% (inactive) and 1.97% (inactive)
CCC(=O)O[C@]1(C(=O)CCl)[C@@H](C)C[C@H]2[C@@H]3CCC4=CC(=O)C=C[C@]4(C)[C@@]3(F)[C@@H](O)C[C@@]21C | -24.5% (inactive)
COc1cc2ncnc(Nc3cccc(Cl)c3)c2cc1OC | 3.52% [at 38 µM] (inactive)
COc1ccccc1OCC(O)COC(N)=O (configuration not stated) | -29.9% (inactive)
Nc1ccc(S(=O)(=O)Nc2ccccn2)cc1 | -3.78% (inactive) and -28.1% (inactive)

Compound | activity change, negative = inhibition
CCN(CC)CC#CCOC(=O)C(O)(c1ccccc1)C1CCCCC1 (configuration not stated) | -93% (active)
Cc1cc(NS(=O)(=O)c2ccc(N)cc2)no1 | 1.34% (inactive) and -21.2% (inactive)
NNC(=O)c1ccncc1 | -9.4% (inactive) and 6.65% (inactive)
Nc1[nH]c(=O)ncc1F | 0.663% (inactive)
COC(=O)Nc1nc2ccc(Sc3ccccc3)cc2[nH]1 | -6.14% (inactive)
NC(N)=NC(N)=NCCc1ccccc1 | -2.75% (inactive) and 12.2% (inactive)
CCc1cc(C(N)=S)ccn1 | 5.86% (inactive)
NC(=O)c1cccc(N)c1 | 1.89% [at 38 µM] (inactive)
O=S(=O)(c1cccc2cnccc12)N1CCCNCC1 | -20.4% (inactive)
CNNCc1ccc(C(=O)NC(C)C)cc1 | -25.9% (inactive)
O=C(O)c1cccnc1 | -4.12% (inactive)
COc1cc(NS(=O)(=O)c2ccc(N)cc2)nc(OC)n1 | -19.2% (inactive)
CCCCOc1ccc(CC(=O)NO)cc1 | -5.9% (inactive) and 15% (inactive)
CC(=O)[C@H]1CC[C@H]2[C@@H]3CCC4=CC(=O)CC[C@]4(C)[C@H]3CC[C@]12C | -29.5% (inactive)
CCCOc1ccc(C(=O)OCCN(CC)CC)cc1N | -19.1% (inactive)
O=C(O)c1cn(C2CC2)c2cc(N3CCNCC3)c(F)cc2c1=O | 6.31% (inactive)
CCn1cc(C(=O)O)c(=O)c2cc(F)c(N3CCNCC3)cc21 | 1.51% (inactive) and 17.3% (inactive)

Same assay, conditions: Jurkat NFAT-bla M1, carbachol, beta-lactamase ratio, 5 h; at 38 µM (top of the series)

Compound | activity change, negative = inhibition
N[C@@H](Cc1ccc(O)c(O)c1)C(=O)O | 18.2% (inactive)
